PubChem BioAssay (EPA / NIEHS)
Active and inactive are the calls of the source. The calls were made as follows: active = hit-call score of the fitted dose curve at least 0.9, where 1 is the maximum; inactive = score below 0.9.

Columns and labels:
[1] = read-out: Tissue Factor, F3 (gene 2152); assay: BSK_CASM3C_TissueFactor: BioMAP Diversity Plus: CASM3C Assay for Tissue Factor Biomarker Activity (AID 2283052); conditions: primary human coronary artery smooth muscle cells; actives raise or lower the signal;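 also: cell surface tissue factor protein level read by ELISA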
[2] = read-out: Interferon-gamma inducible Protein 10 (IP10), CXCL10 (gene 3627); assay: BSK_hDFCGF_IP10: BioMAP Diversity Plus: hDFCGF Assay for Interferon-gamma inducible Protein 10 (IP10) Biomarker Activity (AID 2283053); conditions: primary human foreskin fibroblasts; actives raise or lower the signal
Procedure, shortened: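 IP-10 levels, quantified by ELISA, are taken from human foreskin fibroblast cultures 24 h after chemical treatment, with DMSO serving as negative control and baseline for bidirectional analysis.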

[3] = read-out: Urokinase-type plasminogen activator receptor (uPAR), PLAUR (gene 5329); assay: BSK_CASM3C_uPAR: BioMAP Diversity Plus: CASM3C Assay for Urokinase-type plasminogen activator receptor (uPAR) Biomarker Activity (AID 2283054); conditions: primary human coronary artery smooth muscle cells; actives raise or lower the signal;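 also: cell-surface uPAR protein level quantified by ELISA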
[4] = read-out: Vascular cell adhesion molecule 1 (VCAM1), VCAM1 (gene 7412); assay: BSK_CASM3C_VCAM1: BioMAP Diversity Plus: CASM3C Assay for Vascular cell adhesion molecule 1 (VCAM1) Biomarker Activity (AID 2283055); conditions: primary human coronary artery smooth muscle cells; actives raise or lower the signal;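 also: VCAM-1 protein level quantified by ELISA on the cells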
[5] = read-out: Collagen III, COL3A1 (gene 1281); assay: BSK_hDFCGF_CollagenIII: BioMAP Diversity Plus: hDFCGF Assay for Collagen III Biomarker Activity (AID 2283056); conditions: primary human foreskin fibroblasts; actives raise or lower the signal
Procedure, shortened: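 hDFCGF primary human dermal fibroblasts; 24 h chemical exposure; collagen III by ELISA; bidirectional curve fit vs DMSO baseline (gain or loss of signal).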

[6] = read-out: Epidermal growth factor receptor (EGFR), EGFR (gene 1956); assay: BSK_hDFCGF_EGFR: BioMAP Diversity Plus: hDFCGF Assay for Epidermal growth factor receptor (EGFR) Biomarker Activity (AID 2283057); conditions: primary human foreskin fibroblasts; actives raise or lower the signal
Procedure, shortened: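 Measured by ELISA: EGFR levels on primary human foreskin fibroblasts 24 h after chemical treatment, analysed relative to DMSO with bidirectional fitting.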

[7] = read-out: Interleukin-8 (IL8), CXCL8 (gene 3576); assay: BSK_hDFCGF_IL8: BioMAP Diversity Plus: hDFCGF Assay for Interleukin-8 (IL8) Biomarker Activity (AID 2283058); conditions: primary human foreskin fibroblasts; actives raise or lower the signal
Procedure, shortened: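 ELISA read-out of IL-8 from primary human foreskin fibroblast cultures taken 24 h after dosing; values are bidirectional fits relative to DMSO vehicle.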

[8] = BSK_hDFCGF_Proliferation: Cell Proliferation Assessment in the BioMAP Diversity Plus: hDFCGF Assay (AID 2283059); conditions: primary human foreskin fibroblasts;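 also: curves fitted for both rise and fall of signal versus DMSO baseline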
Procedure, shortened: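 This proliferation readout used SRB total-protein staining of human foreskin fibroblasts […], normalized to DMSO with bidirectional curve fitting.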

[9] = BSK_hDFCGF_SRB: Viability Assessment in the BioMAP Diversity Plus: hDFCGF Assay (AID 2283061); conditions: primary human foreskin fibroblasts;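 also: cells exposed to compound for 24 h before the read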
Procedure, shortened: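 Primary human foreskin fibroblasts; 24 h post-dose; fixed 10% TCA, stained 0.1% SRB, A560 read; total protein as overt cytotoxicity measure; curves fit bidirectionally vs DMSO control.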

[10] = read-out: TIMP metallopeptidase inhibitor 1 (TIMP1), TIMP1 (gene 7076); assay: BSK_hDFCGF_TIMP1: BioMAP Diversity Plus: hDFCGF Assay for TIMP metallopeptidase inhibitor 1 (TIMP1) Biomarker Activity (AID 2283062); conditions: primary human foreskin fibroblasts; actives raise or lower the signal
Procedure, shortened: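 ELISA readout of TIMP-1 from human dermal foreskin fibroblast cultures 24 h post-dosing. Curves were fitted in both directions against DMSO baseline, with SRB total-protein staining in parallel cultures as a cytotoxicity check.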

[11] = read-out: Monokine induced gamma interferon (MIG), CXCL9 (gene 4283); assay: BSK_hDFCGF_MIG: BioMAP Diversity Plus: hDFCGF Assay for Monokine induced gamma interferon (MIG) Biomarker Activity (AID 2283063); conditions: primary human foreskin fibroblasts; actives raise or lower the signal
Procedure, shortened: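 Fibroblasts (human foreskin, primary) dosed, 24 h, MIG by ELISA; fit bidirectional vs DMSO.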

[12] = read-out: Matrix Metallopeptidase 1 (MMP1), MMP1 (gene 4312); assay: BSK_hDFCGF_MMP1: BioMAP Diversity Plus: hDFCGF Assay for Matrix Metallopeptidase 1 (MMP1) Biomarker Activity (AID 2283064); conditions: primary human foreskin fibroblasts; actives raise or lower the signal
Procedure, shortened: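 Primary human foreskin fibroblasts exposed to chemicals for 24 h; MMP1 measured by ELISA. Cytotoxicity tracked by SRB staining in parallel cultures; bidirectional fit relative to DMSO.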

[13] = read-out: Vascular cell adhesion molecule 1 (VCAM1), VCAM1 (gene 7412); assay: BSK_hDFCGF_VCAM1: BioMAP Diversity Plus: hDFCGF Assay for Vascular cell adhesion molecule 1 (VCAM1) Biomarker Activity (AID 2283065); conditions: primary human foreskin fibroblasts; actives raise or lower the signal;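 as to AC50: VCAM-1 protein level quantified by ELISA after 24 h chemical exposure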
Procedure, shortened: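 ELISA read-out of VCAM-1 on human skin fibroblasts, 24 h post-dose; gain or loss of signal fitted bidirectionally against DMSO baseline.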

[14] = read-out: Plasminogen activator inhibitor-1 (PAI1), SERPINE1 (gene 5054); assay: BSK_hDFCGF_PAI1: BioMAP Diversity Plus: hDFCGF Assay for Plasminogen activator inhibitor-1 (PAI1) Biomarker Activity (AID 2283066); conditions: primary human foreskin fibroblasts; actives raise or lower the signal
Procedure, shortened: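 PAI-1 levels, determined by ELISA, served as the endpoint in human foreskin fibroblast cultures exposed to compound for 24 h, with DMSO as baseline.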

[15] = read-out: Intercellular Adhesion Molecule 1 (ICAM1), ICAM1 (gene 3383); assay: BSK_KF3CT_ICAM1: BioMAP Diversity Plus: KF3CT Assay for Intercellular Adhesion Molecule 1 (ICAM1) Biomarker Activity (AID 2283067); conditions: primary human keratinocytes with fibroblasts; actives raise or lower the signal
Procedure, shortened: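 ELISA readout of ICAM-1; KF3CT human skin co-culture (keratinocytes + foreskin fibroblasts), 24 h post-dose; gain/loss fit vs DMSO baseline.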

[16] = read-out: Interferon-gamma inducible Protein 10 (IP10), CXCL10 (gene 3627); assay: BSK_KF3CT_IP10: BioMAP Diversity Plus: KF3CT Assay for Interferon-gamma inducible Protein 10 (IP10) Biomarker Activity (AID 2283068); conditions: primary human keratinocytes with fibroblasts; actives raise or lower the signal
Procedure, shortened: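 Signal is secreted/surface IP-10 by ELISA in a human primary skin co-culture of keratinocytes and foreskin fibroblasts, taken 24 h post-dosing; DMSO served as negative control.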

[17] = BSK_KF3CT_SRB: Viability Assessment in the BioMAP Diversity Plus: KF3CT Assay (AID 2283069); conditions: primary human keratinocytes with fibroblasts;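 also: total protein by sulforhodamine B staining as a cytotoxicity measure; read 24 h after compound addition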
Procedure, shortened: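 Human keratinocyte and foreskin fibroblast co-culture exposed to chemical for 24 h. Total protein measured in parallel cultures by 0.1% sulforhodamine B staining after 10% TCA fixation, read at 560 nm; bidirectional fit relative to DMSO.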

[18] = read-out: Interleukin-1 alpha (IL1a), IL1A (gene 3552); assay: BSK_KF3CT_IL1a: BioMAP Diversity Plus: KF3CT Assay for Interleukin-1 alpha (IL1a) Biomarker Activity (AID 2283070); conditions: primary human keratinocytes with fibroblasts; actives raise or lower the signal
Procedure, shortened: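 Primary human keratinocyte plus foreskin fibroblast co-culture, dosed and measured at 24 h in 96-well plates. IL-1a level quantified by ELISA; bidirectional fit relative to DMSO.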

[19] = read-out: TIMP metallopeptidase inhibitor 2 (TIMP2), TIMP2 (gene 7077); assay: BSK_KF3CT_TIMP2: BioMAP Diversity Plus: KF3CT Assay for TIMP metallopeptidase inhibitor 2 (TIMP2) Biomarker Activity (AID 2283071); conditions: primary human keratinocytes with fibroblasts; actives raise or lower the signal
Procedure, shortened: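 Keratinocyte–fibroblast co-culture, 24 h exposure; TIMP-2 ELISA, DMSO-normalised bidirectional fit. Parallel SRB (0.1%, TCA-fixed, 560 nm) total-protein staining gauges cytotoxicity.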

[20] = read-out: Macrophage colony-stimulating factor (MCSF), CSF1 (gene 1435); assay: BSK_hDFCGF_MCSF: BioMAP Diversity Plus: hDFCGF Assay for Macrophage colony-stimulating factor (MCSF) Biomarker Activity (AID 2283060); conditions: primary human foreskin fibroblasts; actives raise or lower the signal
Procedure, shortened: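 ELISA read-out of M-CSF in human dermal foreskin fibroblast cultures, 24 h after chemical dosing; gain or loss of signal fitted bidirectionally relative to DMSO baseline.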

Measured: AC50

COc1c(Cl)ccc(Cl)c1C(=O)O
not listed: [20]
inactive: all other assays above

OB(O)O
not listed: [10] | [20]
inactive: all other assays above

CCN(CC)C(=O)c1cccc(C)c1
not listed: [10]
inactive: all other assays above

CC1(C)C(C=C(Cl)Cl)C1C(=O)OCc1cccc(Oc2ccccc2)c1 (stereo not drawn)
active: [5] 4.2 µM | [6] 8.28 µM | [8] 7.38 µM
not listed: [10] | [20]
inactive: all other assays above

CCNc1nc(N)nc(Cl)n1
not listed: [10] | [20]
inactive: all other assays above

COC(=O)c1cccc(C)c1S(=O)(=O)NC(=O)Nc1nc(OCC(F)(F)F)nc(N(C)C)n1
not listed: [6] | [10] | [20]
inactive: all other assays above

C[C@]12C[C@H](O)[C@H]3[C@@H](CCC4=CC(=O)CC[C@@]43C)[C@@H]1CC[C@@H]2C(=O)CO
active: [12] 1.4 µM
not listed: [6] | [18] | [20]
inactive: all other assays above

COC(=O)c1ccccc1S(=O)(=O)NC(=O)Nc1nc(OC(F)F)cc(OC(F)F)n1
not listed: [6] | [20]
inactive: all other assays above

CCCCC(CC)CN1C(=O)C2C3C=CC(C3)C2C1=O (stereo not drawn)
active: [2] 3.97 µM | [5] 30 µM | [8] 29.6 µM | [12] 16 µM | [16] 20 µM
not listed: [6] | [20]
inactive: all other assays above

CCCN(CCC)c1c([N+](=O)[O-])cc(C(F)(F)F)c(N)c1[N+](=O)[O-]
active: [2] 31.3 µM | [5] 31.4 µM | [8] 26.7 µM | [9] 33.3 µM | [11] 35.9 µM | [12] 35.5 µM | [13] 26.9 µM | [14] 20 µM | [15] 36 µM | [16] 34.7 µM | [17] 31.3 µM | [18] 31.3 µM | [19] 30.6 µM
inactive: [1] | [3] | [4] | [7]

CCOC(=O)[C@H](C)Oc1ccc(Oc2nc3ccc(Cl)cc3o2)cc1
active: [5] 3.97 µM | [8] 24.9 µM | [9] 0.508 µM | [16] 25.3 µM
not listed: [6] | [20]
inactive: all other assays above

CCN(Cc1c(F)cccc1Cl)c1c([N+](=O)[O-])cc(C(F)(F)F)cc1[N+](=O)[O-]
active: [2] 30.6 µM | [3] 13.2 µM | [8] 4.89 µM | [11] 20 µM | [12] 9.24 µM | [16] 2.54 µM | [18] 8.48 µM
not listed: [6] | [10]
inactive: all other assays above

COC(=O)c1ccc(CNS(C)(=O)=O)cc1S(=O)(=O)NC(=O)Nc1nc(OC)cc(OC)n1
not listed: [6] | [20]
inactive: all other assays above
